Holding throughout (assay type): functional
Experiment [1] concerns Plasmodium falciparum. Description: GSK_TCMDC: Inhibition of Plasmodium falciparum 3D7 in whole red blood cells, using parasite LDH activity as an index of growth. Test compounds present at 2uM.
Experiment [2] has as its system Plasmodium falciparum. Description: GSK_TCMDC: Inhibition of Plasmodium falciparum Dd2 in whole red blood cells, using parasite LDH activity as an index of growth. Test compounds present at 2uM.
The subject of experiment [3] is HepG2. Description: GSK_TCMDC: Percent inhibition of human HepG2 cell line. Test compounds present at 10uM.

The structures appear in SMILES notation.

From ChEMBL document CHEMBL1157539, “Thousands of chemical starting points for antimalarial lead identification” (Nature, 2010) come the findings set out here.

Take `COc1cc(NC(=O)c2cc([N+](=O)[O-])ccc2NC(=O)CNC2CCCC(C)C2C)cc(OC)c1` (stereo not drawn): the Inhibition was found to be 97% in experiment [1], 80% in experiment [2] and 21% in experiment [3].

In the case of `O=C(Nc1cccc(Cl)c1Cl)NC1CCN(Cc2cccc(O)c2)CC1.O=C(O)C(F)(F)F`, the Inhibition in experiment [1] was found to be 98%; in experiment [2], 1%; in experiment [3], 1%.

With `Cc1ccc2[nH]c(C)c(Br)c(=O)c2c1`, the Inhibition in experiment [1] was determined as 95%; in experiment [2], 84%; in experiment [3] it was 0%.

On to `CCCc1ccccc1Nc1nc(C)cc(N(CC)CCCN2CCCCC2)n1.O=C(O)C(F)(F)F`, for which the Inhibition came out at 98% in experiment [1], 49% in experiment [2] and 27% in experiment [3].

For the compound `CC1CCCN(Cc2c(O)ccc3c(O)c(-c4nc5ccccc5s4)c(=N)oc23)C1` (stereo not drawn), the Inhibition was found to be 100% in experiment [1], 99% in experiment [2] and 20% in experiment [3].

Turning to `O=C(NCCN1Cc2ccccc2C1=O)c1ccc(Oc2ccc(C(=O)NCCN3Cc4ccccc4C3=O)cc2)cc1`, the figures for the Inhibition in experiment [1], in experiment [2] and in experiment [3] were 99%, 95% and 27%, respectively.

On to `COc1cc(-c2nc(-c3ccccc3)c(-c3ccccc3)[nH]2)ccc1OCCN(C)C`, for which the Inhibition in experiment [1] worked out at 100%; in experiment [2], 100%; in experiment [3], 0%.

Take `Cn1c(Sc2ncnc3sccc23)nc2ccccc21`: the Inhibition in experiment [1] came to 100%; in experiment [2], 100%; in experiment [3] it was 0%.

With `O=C(N[C@@H](Cc1ccccc1)C(=O)NC1CCCCC1)c1ccc(O)c(-c2ccc(Cl)c(Cl)c2)c1`, the values for the Inhibition in experiment [1], in experiment [2] and in experiment [3] were 98%, 99% and 0%, respectively.

Take `CCOc1ccccc1C(=O)N1CCc2cc3nccc(N4CCN5CCC[C@H]5C4)c3cc21`: the Inhibition in experiment [1] came to 100%; in experiment [2] it was 58%; in experiment [3] it was 4%.

With `Fc1cccc(COc2ccc(Nc3ncnc4ccc(C#C[C@H]5CCCN5)cc34)cc2Cl)c1`, the Inhibition came out at 91% in experiment [1], 26% in experiment [2] and 7% in experiment [3].

With `CS(=O)(=O)CCNCc1ccc(-c2cc3c(Nc4ccc(OCc5cccc(F)c5)c(Cl)c4)ncnc3s2)[nH]1`, the Inhibition is reported as 99% in experiment [1], 95% in experiment [2] and 5% in experiment [3].

Take `CNC(=O)c1cnc(Nc2ccc(OCC(O)CN(C)C)cc2)nc1Nc1cccc(OC)c1.O=C(O)C(F)(F)F` (stereo not drawn): the values for the Inhibition in experiment [1], in experiment [2] and in experiment [3] were 100%, 97% and 31%, respectively.

For `CC(C)n1cc(CN2CCCC(C(=O)Nc3cccc(-c4cc5ccccc5[nH]4)c3)C2)cn1` (stereo not drawn), the figures for the Inhibition in experiment [1], in experiment [2] and in experiment [3] were 96%, 65% and 34%, respectively.

Consider `CC1CCCC(NCc2c(O)ccc3ccccc23)C1.Cl` (stereo not drawn), for which the Inhibition in experiment [1] was found to be 93%; in experiment [2] it was 25%; in experiment [3] it was 10%.

Regarding `O=C(Nc1cccc(CN2CCCN(Cc3cccc(Cl)c3)CC2)c1)c1ccc(Br)cc1.O=C(O)C(F)(F)F`, the Inhibition in experiment [1] was 92%; in experiment [2] it was 16%; in experiment [3], 38%.

On to `CCOC(=O)CC[C@H](NC(=O)c1ccc(NS(=O)(=O)c2ccc(-c3cnc(N)[nH]c3=O)cc2)cc1)C(=O)OCC`, for which the Inhibition worked out at 95% in experiment [1], 2% in experiment [2] and 5% in experiment [3].

On to `CCN(CC)CCN(Cc1ccc(-c2ccc(C(F)(F)F)cc2)cc1)C(=O)Cn1c(CCc2cccc(F)c2F)nc(=O)c2cc(F)c(F)cc21.O=C(O)C(O)C(O)C(=O)O`, for which the Inhibition is given as 100% in experiment [1], 56% in experiment [2] and 41% in experiment [3].

For the compound `CC(CN1CCN(C)CC1)C(=O)Nc1ccc(-c2ccc(-c3nc4ccccc4[nH]3)cc2)cc1` (stereo not drawn), the results for the Inhibition in experiment [1], in experiment [2] and in experiment [3] were 92%, 87% and 13%, respectively.

On to `Cc1ccc2[nH]c3c(NCCCN(C)C)ncnc3c2c1`, for which the Inhibition in experiment [1] was 99%; in experiment [2], 0%; in experiment [3], 1%.

With `COc1ccccc1CCNc1nc(C)cc(N[C@@H](Cc2ccccc2)C(=O)NCCc2ccccc2)n1.O=C(O)C(F)(F)F`, the Inhibition in experiment [1] amounted to 100%; in experiment [2], 89%; in experiment [3], 16%.

In the case of `NC(=O)c1cccc(C(=O)Nc2cccc(-c3cccc(-c4nc5cc(F)ccc5[nH]4)c3)c2)c1`, the Inhibition in experiment [1] came out at 100%; in experiment [2], 73%; in experiment [3], 47%.

Consider `CCN(CC)CC(O)c1cc(-c2ccc(OC)cc2)nc2cc(Cl)ccc12.Cl` (stereo not drawn), for which the Inhibition worked out at 99% in experiment [1], 98% in experiment [2] and 12% in experiment [3].

`Cc1nc(N/C=C/c2ccc(O)cc2)cc(N2CCCC2)n1`: the Inhibition in experiment [1] turned out to be 93%; in experiment [2], 54%; in experiment [3], 0%.

Regarding `O=C(Nc1cccc(F)c1)N[C@H]1CCN(CCCCCNC(=O)C2CC2c2ccc(Cl)c(Cl)c2)C1` (stereo partly drawn), the Inhibition in experiment [1] is 90%; in experiment [2] it was 1%; in experiment [3] it was 41%.

`Cn1cncc1C(=O)Nc1ccc(-c2cccc(-c3nc4cc(C(F)(F)F)ccc4[nH]3)c2)cc1`: the Inhibition in experiment [1] is 100%; in experiment [2] it was 3%; in experiment [3], 34%.

For `Fc1ccccc1C=NN=c1cc[nH]c2ccc(C(F)(F)F)cc12`, the results for the Inhibition in experiment [1], in experiment [2] and in experiment [3] were 100%, 61% and 5%, respectively.

Take `CN1CCN(CCCN(Cc2cccc(-c3ccc(CNCc4ccc5c(c4)OCO5)cc3)c2)C(=O)CCC2CCCC2)CC1.O=C(O)C(F)(F)F`: the Inhibition in experiment [1] was determined as 98%; in experiment [2], 84%; in experiment [3], 91%.

Turning to `NS(=O)(=O)NCCCN1CCN(c2ccccc2)CC1`, the Inhibition in experiment [1] stood at 90%; in experiment [2], 73%; in experiment [3], 2%.

For the compound `Cc1nc(N)nc(N)c1-c1cc(Cl)c(N)c(Cl)c1`, the Inhibition in experiment [1] was found to be 94%; in experiment [2], 2%; in experiment [3] it was 62%.

Take `Cc1ccc(Cc2c[nH]c(NCCSCc3ccc(CN4CCOCC4)o3)nc2=O)cn1`: the Inhibition in experiment [1] came out at 95%; in experiment [2], 0%; in experiment [3], 2%.

By Inhibition is commonly meant the change of the read-out against control, counted positive when it falls. A high value points to a strong effect.
